# TDP1 cell noCPT – qHTS for Inhibitors of human tyrosyl-DNA phosphodiesterase 1 (TDP1): qHTS in cells in absence of CPT; DT40 Tdp1-/- hTDP1 cells, no CPT, ATP luminescence, 48 h; Potency, µM (doses to about 46.2 µM), for the others: at the highest dose activity change, negative = growth inhibition, hits mostly inhibitors; hit rate 15% among 420,000; AID 686978, 2013; also: potency is read from the fitted curve at half-maximal effect; nearly all actives have a fitted effect of over 55% in size
#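 A cellular qHTS used chicken DT40 cells lacking endogenous Tdp1 but carrying stably transfected human TDP1. Compounds were applied without camptothecin, and cell growth kinetics were judged by ATP-dependent luminescence after ≥48 hr.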
# RORg inh – blocks mouse ROR gamma transcriptional activity | P51450 | Drosophila S2 Gal4-RORgamma UAS-luciferase reporter, 20 h | Potency, µM (titrated, usually from 53.6 µM), for the others: top-dose activity change, negative = inhibition, most hits filed as inhibitors | hit rate 5.4% among 310,000 | AID 2551; also: potency is read from the fitted curve at half-maximal effect; nearly all actives have a fitted effect of over 60% in size
# Target sequence (P51450 whole entry, looked up, the tested form may be a part): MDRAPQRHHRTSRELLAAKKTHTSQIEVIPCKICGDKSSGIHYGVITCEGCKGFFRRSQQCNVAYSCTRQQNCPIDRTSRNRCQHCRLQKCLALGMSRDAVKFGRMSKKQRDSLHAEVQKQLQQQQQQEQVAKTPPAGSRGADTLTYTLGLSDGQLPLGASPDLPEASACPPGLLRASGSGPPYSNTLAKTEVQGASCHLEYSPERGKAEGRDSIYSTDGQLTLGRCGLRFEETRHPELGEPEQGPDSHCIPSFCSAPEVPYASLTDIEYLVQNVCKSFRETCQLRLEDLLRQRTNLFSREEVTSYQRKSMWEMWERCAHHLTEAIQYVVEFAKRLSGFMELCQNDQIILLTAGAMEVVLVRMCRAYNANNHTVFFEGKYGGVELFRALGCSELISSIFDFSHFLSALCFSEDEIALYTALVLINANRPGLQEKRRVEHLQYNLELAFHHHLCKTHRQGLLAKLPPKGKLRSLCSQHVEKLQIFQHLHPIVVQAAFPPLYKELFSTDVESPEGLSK
#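 Stably transfected Drosophila Schneider cells are the test system, with ROR gamma fused to Gal4 and luciferase under UAS control; luminescence is read after 20 hr of 700 uM copper sulfate induction at ambient temperature.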
# IL-1B inflam inh – inhibitors of inflammasome signaling (IL-1 beta secretion); THP-1 LPS/ATP IL-1B secretion, AlphaLISA, 16 h; stronger effect = lower value; activity change, % at 57.5 µM; hit rate 4.7% among 360,000; AID 743279; in the data active = activity change below about -50%; inconclusive = mostly about -30% to -49%
#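 THP-1 cells pretreated 1 hr with compounds (up to 57.5 uM final), then stimulated with LPS (250 ng/mL final) plus ATP (1.25 mM final); secreted IL-1B measured by AlphaLISA after 16 hr, decreased signal indicating inhibition.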
# ELG1 repair inh – inhibitors of ELG1-dependent DNA repair in HEK293T cells; HEK293T ELG1-luciferase reporter, luminescence, 16 h; DNA damage induced by 5-fluorouridine; Potency, µM (series often up to 46.1 µM), inactives show at the top dose activity change, negative = inhibition, hits mostly inhibitors; hit rate 2.3% among 330,000; also: potency is read from the fitted curve at half-maximal effect; nearly all actives have a fitted effect of over 55% in size
#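 Cells (2,000 per well) received 5-fluorouridine plus test compound or DMSO and were incubated 16 hr at 37 °C, 5% CO2. Luciferase activity was read by luminescence 30 min after ONE-Glo addition; signal suppression marked inhibition of damage-induced ELG1 function.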
# Gal4-VP16 FLuc – Gal4-VP16 reporter inhibition counter-screen; Drosophila S2 Gal4-VP16 UAS-luciferase, luminescence, 20 h; Potency, µM (titrated, usually from 53.6 µM), for the others: at the top dose activity, negative = inhibition, most hits filed as inhibitors; hit rate 3.5% among 310,000; AID 2546;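 also: Gal4-VP16 expression switched on by copper sulfate through the metallothionein promoter; potency is read from the fitted curve at half-maximal effect; nearly all actives have a fitted effect of over 50% in size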
# DT40 TDP1 CPT – DT40-hTDP1 cell growth loss with CPT | Potency, µM (highest dose often 46.2 µM), for the others: at the top dose activity change, negative = growth inhibition, most hits filed as inhibitors | chicken DT40 Tdp1-/-;hTDP1 cells + 20 nM CPT, ATP luminescence, 48 h | hit rate 12% among 420,000; also: potency is read from the fitted curve at half-maximal effect; nearly all actives have a fitted effect of over 55% in size
#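 Cell growth measured by CellTiter-Glo luminescence after a minimum 48 h, 37 C compound exposure with 20 nM CPT in Tdp1-knockout DT40 cells stably expressing hTDP1, seeded 400/well; qHTS titration format.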
# Active calls of the source: *; ? = inconclusive; · = not tested or not shown; [ ] = dose if it differs, or a comment. Sampled rows, rich in hits. Any-hit rate of the full collection: about 21%. Unless noted, calls follow the shape of the dose curve; as a rule, active = well fitted curve in the direction sought with a large enough effect; inconclusive = small, poorly fitted or top-dose-only effect, or another doubt; inactive = no such curve, though single readings can be large; an effect the other way counts as inactive or inconclusive. % is scaled to controls: 0 for no effect and ±100 for the full control effect.
SMILES,TDP1 cell noCPT,RORg inh,IL-1B inflam inh,ELG1 repair inh,Gal4-VP16 FLuc,DT40 TDP1 CPT
Cc1cn(CC(=O)NCCCN2CCCC2=O)c(=O)[nH]c1=O,-3.9%,·,0.0,·,·,7.5%
CCCCCCCCNC(=O)/C(C#N)=C/c1ccccc1[N+](=O)[O-],?,3.16µM*,?,18.8%,7.94µM*,?
CCOC(=O)c1cc(C#N)c(SC)nc1C,9.6%,-5.5%,20.8,13.9%,-16.4%,10.6%
CCc1cc2cc3c(cc2nc1SCC(=O)N1CCN(C(=O)c2ccco2)CC1)OCO3,?,1.6%,?,?,2.0%,?
CCN(CC)Cc1c(O)ccc2c(=O)c(-c3ccc4c(c3)OCCO4)coc12,10.3µM*,23.3%,0.6,-9.7%,3.9%[0.365 µM],3.26µM*
CCCCCN(C(=O)CCC(=O)OCc1cccc(C)c1)c1c(N)n(CCCC)c(=O)[nH]c1=O,?,·,-0.8,0.1%,·,20.6µM*
CCN(CC(=O)NC(C)C)Cc1nc2c(Br)cc(Br)cc2c(=O)[nH]1,?,2.24µM*,30.4,-12.2%,7.08µM*,-24.3%
O=P(O)(O)OC[C@H]1O[C@](O)(COP(=O)(O)O)[C@@H](O)[C@@H]1O,-4.5%,17.0%,·,·,-11.1%,7.0%
Cc1nn2c(=O)cc(COC(=O)c3ccccc3NC(=O)C(C)C)nc2s1,11.6µM*,·,·,·,·,?
Cc1ccccc1NC(=O)c1c(NC(=O)C(C)Oc2cccc(Cl)c2)sc2c1CCCC2 (stereo unspecified),-18.3%,·,·,·,·,-19.8%
Cc1nc(NC(=O)c2ccccc2)sc1-c1cc(C(=O)N2CCOCC2)nn1Cc1ccccc1,-18.2%,·,-3.2,·,·,20.6µM*
COc1ccc(NC(=O)c2cncn2-c2ccccc2)cc1,-9.8%,0.6%,-29.5,7.5%,-3.2%,9.4%
COc1cc(O)c(C(CCN2CCCC(C)C2)c2ccc3c(c2)OCO3)c(OC)c1 (stereo unspecified),16.4µM*,2.6%,0.0,-1.5%,1.6%,16.4µM*
Nc1c(C(=O)Nc2ccc(S(=O)(=O)N3CCCC3)cc2)sc2nc3cc4c(cc3cc12)CCC4,6.51µM*,-16.4%,16.2,22.6%,-14.3%,6.51µM*
CCN(CC)CCCN(C(=O)c1ccc(F)cc1)c1nc(-c2ccc(OC)cc2)cs1,10.3µM*,-21.0%,-93.4*,-25.3%,-3.4%,13µM*
O=C(Nc1ncn[nH]1)c1ccc(Cl)c(Cl)c1,-10.2%,·,8.4,10.6%,·,-4.5%
Cc1ccc(-c2csc3nc(SCC(N)=O)n(Cc4ccccc4)c(=O)c23)cc1,?,11.2µM*,0.0,23.1µM*,?,?
CC(C(=O)OCC(=O)c1ccc(Br)cc1)N1C(=O)C2C3C=CC(C3)C2C1=O (stereo unspecified),-13.5%,19.7%,-3.3,0.1%,-4.3%,-5.5%
O=C1c2ccccc2C(=O)N1S(=O)(=O)c1ccccc1,18.9%,-25.2%,32.6,-5.9%,2.4%,-17.3%
CN(CC(=O)Nc1ccccc1Cl)C(=O)c1cccc(S(=O)(=O)N2CCN(Cc3ccccc3)CC2)c1,9.2µM*,·,-14.7,?,·,11.6µM*
CS(=O)(=O)Nc1c(O)ccc2c1CCC[C@H]2C1=NCCN1,-6.7%,0.6%,·,·,5.9%,2.3%
Cc1ccc(O)c(N=NC2=C(O)CC(C)(C)CC2=O)c1,8.2µM*,7.94µM*,45.8,?,8.91µM*,14.6µM*
CCN(CC)CCNC(=O)c1ccc(N2CCCCC2)c(NS(=O)(=O)c2ccc(C)cc2)c1,20.6µM*,-43.5%,-28.3,19.9%,6.7%[0.365 µM],25.9µM*
Cc1ccc(N2CC(C(=O)NCc3nnnn3-c3ccc(C)c(C)c3)CC2=O)cc1C (stereo unspecified),?,·,·,·,·,-26.4%
Cc1ccc(C(=O)Nc2ccc3c4c(cccc24)CC3)cc1[N+](=O)[O-],?,-1.1%,-12.9,-29.2%,-12.9%,?
SMILES,TDP1 cell noCPT,RORg inh,IL-1B inflam inh,ELG1 repair inh,Gal4-VP16 FLuc,DT40 TDP1 CPT
Cc1nc2ncnn2c(C)c1CCC(=O)NCc1cccc(Cl)c1,-2.9%,·,·,·,·,15.4%
CCOC(=O)c1c(C)[nH]c(C)c1C(=O)COC(=O)/C=C/c1ccc(OC(F)F)cc1,?,7.3%,-54.2*,?,-12.6%,?
COc1ccc(N2C(=O)C(CC(=O)Nc3ccc(F)cc3)N(CCc3ccc(OC)c(OC)c3)C2=O)cc1 (stereo unspecified),-11.7%,-5.5%,-1.1,0.0%,28.7%,-13.7%
COc1ccccc1/C=C/c1nc(C#N)c(NCCc2ccccc2)o1,16.4µM*,·,·,·,·,?
CC1(C(=O)NCC2CC2)Cc2c(-c3ccc4c(c3)OCO4)ccnc2O1 (stereo unspecified),5.17µM*,·,45.7,·,·,4.61µM*
CC(=O)Nc1cc(-c2ccc(N(C)C)cc2)cn2c(-c3ccc(F)cc3)cnc12,?,·,-5.7,·,·,?
COc1ccc(NC(=O)C(=O)N/N=C/c2cccnc2)cc1,-25.0%,14.8%,2.2,-0.2%,-10.5%,8.4%
CN1CC[C@@]2(CCCN(S(=O)(=O)c3ccccc3)C2)C1,-16.8%,-18.6%,·,·,-0.8%,-0.4%
COc1ccc(-c2cc3nc(-c4ccccc4)cc(N4CCN(C(=O)c5ccccc5)CC4)n3n2)cc1,4.11µM*,·,31.7,·,·,14.6µM*
CC1CN(C(=O)c2cc(S(=O)(=O)N3CCN(c4ccccc4)CC3)ccc2Cl)CC(C)O1 (stereo unspecified),2.06µM*,·,5.2,-14.0%,·,3.66µM*
COc1ccc(NC(=O)N2CCCC3(CCN(C(=O)c4ccc(OC)cc4)CC3)C2)cc1,-29.7%,12.1%,·,·,5.1%,4.2%
O=C(C1CC1)N1CCC(C(O)(c2ccccc2)c2ccccc2)CC1,-26.6%,21.7%,3.0,5.8%,-9.3%,-0.4%
Cc1nccn1CC(=O)N/N=C/c1c[nH]c2ccccc12,?,7.3%,47.1,-13.1%,2.9%,-22.7%
COc1ccc(/[N+]([O-])=C/c2ccco2)cc1,16.4µM*,·,-3.2,?,·,14.6µM*
CCCn1c(C(C)Nc2nc(-c3cc(Cl)c(N)c(Cl)c3)cs2)nc2cc(Cl)c(N3CCCCC3)cc21 (stereo unspecified),?,14.1µM*,7.4,5.5%,1.4%,18.4µM*
CCOc1ccc(NC(=O)/C(C#N)=C\c2ccc(-c3ccc(Cl)cc3)o2)cc1,10.3µM*,·,·,·,·,?
COc1ccc(N2CCN(c3oc(-c4ccccc4C)nc3S(=O)(=O)c3ccccc3)CC2)cc1,9.2µM*,·,·,·,·,11.6µM*
CCCCNC(=O)C1(C)CCN1C(=O)c1cccc(OC(C)=O)c1C (stereo unspecified),4.8%,·,5.9,·,·,4.3%
COC(=O)c1ccc(OC(=O)c2ccccc2F)cc1,·,-7.2%,·,?,-15.8%,·
CC1CCc2onc(C(=O)N3CCN(c4ccc(Cl)cc4)CC3)c2C1 (stereo unspecified),-64.2%,·,·,·,·,?
